# Data as given in PubChem BioAssay.
# A number with no mark means an inactive call. Inconclusive results are not listed. Activity calls are given as the source filed them.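 The calls were made as follows, unless noted: active = inhibition over a set limit, the all-compound mean plus 3 SD, in both replicate runs; inconclusive = over that limit in just one replicate run; inactive = at or under that limit in both runs.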
# Test: growth suppression of PTEN-deleted HCT116, pilot screen, cell-based, HCT116 clonal line, CellTiter-Glo (AID 824;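 active = viability at or below 27.92% in each of two runs, the all-compound median minus 4 SD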;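 also: 0% = 20 µM Hyamine control and 100% = vehicle cell control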)
# Settings: 60 h, at 10 µM, hits give low values
row,Structure (SMILES),viability
1,O=C(Cn1cc2c(n1)CCCC2)N1CCOCC1,108%
2,CCOc1ccc(-c2nnc3ccc(SCC(=O)N4CCCCC4)nn23)cc1,101%
3,O=C(NC1CCCCCCC1)c1c(O)c2ccccc2[nH]c1=O,92.5%
4,COC(=O)C(C)Sc1nnc(Cc2cc(=O)[nH]c(=O)[nH]2)n1-c1ccc(OC)cc1 (stereo not given),101%
5,O=C(CCn1c(=O)oc2ccccc21)Nc1ccc2c(c1)OCCO2,96%
6,CCCOC(=O)C1=C(C)NC2=C(C(=O)C(C(=O)OC)C(C)C2)C1c1ccc(N(CC)CC)cc1 (stereo not given),56.8%
7,CC1CCc2nn(CC(=O)NCCCN3CCCC3=O)cc2C1 (stereo not given),93.7%
8,COc1ccc(C2C(C(=O)Nc3ccccc3OC)=C(C)Nc3ncnn32)cc1 (stereo not given),94.4%
9,COc1ccccc1NC(=O)CSc1nc2ncccc2[nH]1,98.2%
10,O=C(NCc1ccccc1Cl)c1cnc2n(c1=O)CCS2,96.9%
11,CCCS(=O)(=O)c1nc(S(=O)(=O)c2ccc(C)cc2)c(NCCCN2CCOCC2)s1,99.9%
12,CCOC(=O)C(C)Sc1ncnc2nc[nH]c12 (stereo not given),99.2%
13,O=C(CSc1ncccn1)NCCc1ccccc1,97.2%
14,CN1CCN(C(=O)c2ccc3c(c2)N(Cc2cccc(Cl)c2)C(=O)c2ccccc2S3=O)CC1 (stereo not given),99.1%
15,Cc1nc2sc(C(c3ccccc3)N3CCN(CCO)CC3)c(O)n2n1 (stereo not given),98.6%
16,N=c1n(CCO)c2ccccc2n1CCOc1ccc(Cl)cc1Cl,1.54% (active)
17,CCOCCCNC(=O)C(c1ccc(Cl)cc1)N1CCN(c2ccccc2)CC1 (stereo not given),85%
18,CCn1c(CNC(=O)c2ccc(OC)cc2)nnc1SC,91.9%
19,COc1ccc(C2C(C(=O)NCCN(C)C)c3ccccc3C(=O)N2C)cc1OC (stereo not given),97.9%
20,Cc1csc2nc(CNS(=O)(=O)c3ccc(-c4ccccc4)cc3)cn12,93.7%

row,Structure (SMILES),viability
1,Cc1cc(-c2nnco2)c(C)n1-c1ccc(F)cc1,85.3%
2,Cc1nn(-c2ccccc2)c(C)c1C(=O)OCC(=O)Nc1ccc2c(c1)OCO2,92.9%
3,Cc1nc2ccccc2n1-c1ccccc1,96.4%
4,CCSc1nnc(-c2ccc(Cl)cc2Cl)o1,85.4%
5,COc1ccccc1N1CCN(C(=O)CCCCn2c(=O)[nH]c3ccsc3c2=O)CC1,88.5%
6,C=CCn1c(CSc2nc3ccccc3s2)nnc1SCC(=O)OCC,101%
7,COc1ccc(-n2ncc3c(N4CCCCC4)ncnc32)cc1,57.1%
8,CCC(=O)NCc1nc2ccccc2n1Cc1ccccc1F,99.2%
9,O=C(CCS(=O)CCC(=O)NCc1ccccc1)NCc1ccccc1,102%
10,COc1ccc(N2CCN(C(=O)C(Cc3ccccc3)n3cccc3)CC2)cc1 (stereo not given),82.6%
11,CCCC(=O)c1ccc(N2CCOCC2)c(F)c1,98.2%
12,Cc1ccccc1-n1c(Cn2c(=O)sc3ccccc32)nnc1SCC(=O)N1CCOCC1,100%
13,COc1ccc(OC)c2sc(NC(=O)c3ccc(Br)s3)nc12,59.5%
14,CCc1c(C)sc(NC(=O)c2cccs2)c1C(=O)OC(C)C,79.1%
15,COc1ccc(C(=O)Nc2ccccc2C(=O)NCCCn2ccnc2)cc1,92.9%
16,CC(=O)Nc1ccc(C(=O)c2ccccc2)cc1,92.5%
17,O=C(NCCCN1CCC(Cc2ccccc2)CC1)C1CC(=O)N(C2CCCC2)C1 (stereo not given),83.7%
18,CC(C)(C)c1nc(CN2CCCCC2)cc(CN2CCCCC2)c1O,76.2%
19,O=C1CCC(=O)N1CNc1cccnc1,103%
20,O=C(Cc1c(F)cccc1Cl)c1ccc(O)cc1O,100%

# Test: inhibitors of the yeast RAM network, pilot screen, dse1pr::URA3 reporter, 5-FOA selection (AID 869);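 also: 0% = DMSO wells with no growth and 100% = 10 µM 1-NA-PP1 with full growth; RAM network block rescues cells from 5-FOA so hits raise OD615 growth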
# Settings: S. cerevisiae dse1pr::URA3 5-FOA growth, OD615, 2 d; at 10 µM; hits give high values; strain carries analog-sensitive mutant Cbk1 kinase
row,Structure (SMILES),inhibition
1,O=C(Cn1cc2c(n1)CCCC2)N1CCOCC1,0.095%
2,CCOc1ccc(-c2nnc3ccc(SCC(=O)N4CCCCC4)nn23)cc1,2.06%
3,O=C(NC1CCCCCCC1)c1c(O)c2ccccc2[nH]c1=O,2.4%
4,COC(=O)C(C)Sc1nnc(Cc2cc(=O)[nH]c(=O)[nH]2)n1-c1ccc(OC)cc1 (stereo not given),1.41%
5,O=C(CCn1c(=O)oc2ccccc21)Nc1ccc2c(c1)OCCO2,1.88%
6,CCCOC(=O)C1=C(C)NC2=C(C(=O)C(C(=O)OC)C(C)C2)C1c1ccc(N(CC)CC)cc1 (stereo not given),1.56%
7,CC1CCc2nn(CC(=O)NCCCN3CCCC3=O)cc2C1 (stereo not given),1.29%
8,COc1ccc(C2C(C(=O)Nc3ccccc3OC)=C(C)Nc3ncnn32)cc1 (stereo not given),1.78%
9,COc1ccccc1NC(=O)CSc1nc2ncccc2[nH]1,0.975%
10,O=C(NCc1ccccc1Cl)c1cnc2n(c1=O)CCS2,0.995%
11,CCCS(=O)(=O)c1nc(S(=O)(=O)c2ccc(C)cc2)c(NCCCN2CCOCC2)s1,0.475%
12,CCOC(=O)C(C)Sc1ncnc2nc[nH]c12 (stereo not given),1.11%
13,O=C(CSc1ncccn1)NCCc1ccccc1,2.3%
14,CN1CCN(C(=O)c2ccc3c(c2)N(Cc2cccc(Cl)c2)C(=O)c2ccccc2S3=O)CC1 (stereo not given),0.63%
15,Cc1nc2sc(C(c3ccccc3)N3CCN(CCO)CC3)c(O)n2n1 (stereo not given),1.32%
16,N=c1n(CCO)c2ccccc2n1CCOc1ccc(Cl)cc1Cl,1%
17,CCOCCCNC(=O)C(c1ccc(Cl)cc1)N1CCN(c2ccccc2)CC1 (stereo not given),0.95%
18,CCn1c(CNC(=O)c2ccc(OC)cc2)nnc1SC,1.44%
19,COc1ccc(C2C(C(=O)NCCN(C)C)c3ccccc3C(=O)N2C)cc1OC (stereo not given),-0.2%
20,Cc1csc2nc(CNS(=O)(=O)c3ccc(-c4ccccc4)cc3)cn12,0.94%

row,Structure (SMILES),inhibition
1,Cc1cc(-c2nnco2)c(C)n1-c1ccc(F)cc1,0.83%
2,Cc1nn(-c2ccccc2)c(C)c1C(=O)OCC(=O)Nc1ccc2c(c1)OCO2,3.68%
3,Cc1nc2ccccc2n1-c1ccccc1,0.185%
4,CCSc1nnc(-c2ccc(Cl)cc2Cl)o1,1.65%
5,COc1ccccc1N1CCN(C(=O)CCCCn2c(=O)[nH]c3ccsc3c2=O)CC1,2.13%
6,C=CCn1c(CSc2nc3ccccc3s2)nnc1SCC(=O)OCC,-0.335%
7,COc1ccc(-n2ncc3c(N4CCCCC4)ncnc32)cc1,1.78%
8,CCC(=O)NCc1nc2ccccc2n1Cc1ccccc1F,0.885%
9,O=C(CCS(=O)CCC(=O)NCc1ccccc1)NCc1ccccc1,0.92%
10,COc1ccc(N2CCN(C(=O)C(Cc3ccccc3)n3cccc3)CC2)cc1 (stereo not given),1.7%
11,CCCC(=O)c1ccc(N2CCOCC2)c(F)c1,-0.25%
12,Cc1ccccc1-n1c(Cn2c(=O)sc3ccccc32)nnc1SCC(=O)N1CCOCC1,1.56%
13,COc1ccc(OC)c2sc(NC(=O)c3ccc(Br)s3)nc12,2.71%
14,CCc1c(C)sc(NC(=O)c2cccs2)c1C(=O)OC(C)C,1.9%
15,COc1ccc(C(=O)Nc2ccccc2C(=O)NCCCn2ccnc2)cc1,0.715%
16,CC(=O)Nc1ccc(C(=O)c2ccccc2)cc1,0.97%
17,O=C(NCCCN1CCC(Cc2ccccc2)CC1)C1CC(=O)N(C2CCCC2)C1 (stereo not given),-0.05%
18,CC(C)(C)c1nc(CN2CCCCC2)cc(CN2CCCCC2)c1O,0.505%
19,O=C1CCC(=O)N1CNc1cccnc1,0.34%
20,O=C(Cc1c(F)cccc1Cl)c1ccc(O)cc1O,0.3%
